From PubChem BioAssay (EPA / NIEHS) come the findings set out here.

SMILES strings stand for the structures. The source made the active and inactive calls. How the source made its calls: active means hit-call score of the fitted dose curve at least 0.9, where 1 is the maximum; inactive means score below 0.9.

Read-out in this experiment: Monokine induced gamma interferon (MIG), CXCL9 (gene 4283)
Put plainly: BSK_CASM3C_MIG: BioMAP Diversity Plus: CASM3C Assay for Monokine induced gamma interferon (MIG) Biomarker Activity (AID 2283048).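 Further: MIG protein level measured by ELISA.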 Conditions: primary human coronary artery smooth muscle cells; actives raise or lower the signal.
As to `COCCOC[C@H](CC1(C(=O)NC2CCC(C(=O)O)CC2)CCCC1)C(=O)Oc1ccc2c(c1)CCC2` (stereo not given in full), the result was inactive.
Turning to `COc1cc(-c2nc(NC(=O)c3cc4cc(C)cc(C)c4n3CC(=O)O)sc2CCC2CCCCC2)c(OC)cc1Cl`, the half-maximal activity concentration (AC50) (usually the concentration giving half of the maximal activity seen) is 11.7 µM (active).
Turning to `NCC1(Cc2noc(=O)[nH]2)CCCCC1`, the outcome was inactive.
For `CCCCC(CC)COC(=O)CC(C(=O)OCC(CC)CCCC)S(=O)(=O)O` (stereo not given), the result was inactive.
As to `CCOC(=O)CCC(=O)OCC`, the outcome was inactive.
On the same count and under the same terms, the same measure for `Nc1ccc(S(=O)(=O)c2ccc(N)cc2)cc1`: “inactive”.
Regarding `CC(C)c1ccc(C(=O)N=C(N)N)cc1S(C)(=O)=O`, the outcome was inactive.
As for `CCCCCCOCCO`, the result was inactive.
Regarding `CC(CO)OC(C)CO` (stereo not given) (tested in a mixture with another compound), the outcome was inactive.
Still for that read-out and setting: the same measure for `COc1cc(C=O)ccc1O`: “inactive”.
Regarding `c1cc(-c2ccncc2)ccn1`, the outcome was inactive.
Still for that read-out and setting: under `CCNc1cccc(C)c1` stands “inactive”.
Same read-out and setting: under `CN1CCN(Cc2cc(-c3ccc4[nH]c(=O)oc4c3)co2)[C@@H](c2ccc(F)cc2)C1` stands “inactive”.
For the compound `Cc1nc(-c2ccc3c(c2)CCN(CCC2CCC(NC(=O)/C=C/c4ccc(F)cc4)CC2)CC3)no1` (stereo not given), the half-maximal activity concentration (AC50) is 11.7 µM (active).
On to `O=c1c(O)c(-c2ccc(O)c(O)c2)oc2cc(O)cc(O)c12`, for which the concentration at half-maximal activity (AC50) is 20 µM (active).
On the same count and under the same terms, the same measure for `CN[C@H]1CC[C@@H](c2ccc(Cl)c(Cl)c2)c2ccc(S(N)(=O)=O)cc21`: 31.2 µM (active).
In the case of `CCCCN(CCCC)CCCC`, the outcome was inactive.
Same read-out and setting: the same measure for `COC(=O)c1ccc(O)cc1`: “inactive”.
On the same count and under the same terms, the same measure for `CC1=C(/C=C/C(C)=C/C=C/C(C)=C/CO)C(C)(C)CCC1`: “inactive”.
Same read-out and setting: the same measure for `CNC(=O)[C@H]1O[C@@H](n2cnc3c(NCc4cc(Cl)ccc4OCc4cc(C)no4)ncnc32)[C@H](O)[C@@H]1N`: “inactive”.
